Among the test systems are SK-MEL-2 melanoma; EKVX NSCLC; SN12C renal; UO-31 renal; TK-10 renal; ACHN renal; CAKI-1 renal; A498 renal; CCRF-CEM leukemia; MOLT-4 leukemia; SR leukemia; RPMI-8226 leukemia; OVCAR-8 ovarian; OVCAR-5 ovarian; OVCAR-4 ovarian; SK-OV-3 ovarian; IGROV1 ovarian; OVCAR-3 ovarian; HS 578T breast; NCI/ADR-RES ovarian.
Assay in all cases: NCI-60 one-dose screen, 48 h (100 = growth as untreated, 0 = no growth, -100 = all killed)
Holding throughout (settings): 10 µM unless noted

This is part of a sample that, as a whole, favours compounds with a hit. Of some 83,000 tested, about 20% had one in any assay.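 A percent growth of 40 corresponds to 60% growth inhibition; 0 means no net growth; -100 means all cells died. Active threshold: below 10.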 A number with no mark means an inactive call. The source made the active and inactive calls.

Eight compounds from PubChem BioAssay (NCI) can be followed below.

Take `NC(=O)c1cccc([C@@H]2O[C@H](CO)[C@@H](O)[C@H]2O)c1`: the growth was 103% with SK-MEL-2 melanoma; 99% with EKVX NSCLC; 94.1% with SN12C renal; 52.1% in the assay with UO-31 renal; 55.5% with TK-10 renal; 93.1% with ACHN renal. Further, the growth is 80.9% with CAKI-1 renal; 86.6% with A498 renal; 11% in the assay on CCRF-CEM leukemia; -1.79% (active) in the assay on MOLT-4 leukemia; 84% in the assay with SR leukemia; -25.7% (active) in the assay with RPMI-8226 leukemia. Also, the growth in the assay on OVCAR-8 ovarian is 9.76% (active); with OVCAR-5 ovarian it was 102%; in the assay with OVCAR-4 ovarian, -20.6% (active); in the assay on SK-OV-3 ovarian, 28.7%; in the assay on IGROV1 ovarian, 110%; with OVCAR-3 ovarian it was 70.6%. Moreover, the growth with HS 578T breast is 5.46% (active); in the assay with NCI/ADR-RES ovarian it was 23.8%.
As for `CCS/C(Nc1ccccc1)=C(\C#N)C(=O)Nc1ccc(OC)cc1`, the growth in the assay on SK-MEL-2 melanoma was -0.335% (active); in the assay with EKVX NSCLC, 52.4%; in the assay on SN12C renal, 37.8%; in the assay on UO-31 renal, 50%; with TK-10 renal, 47.7%; in the assay with ACHN renal it was 51.9%. Besides, the growth in the assay with CAKI-1 renal is 40.4%; in the assay with A498 renal, 22.7%; with CCRF-CEM leukemia, 8.29% (active); in the assay with MOLT-4 leukemia, 10.1%; in the assay on SR leukemia it was 6.62% (active); in the assay on RPMI-8226 leukemia it was 25.2%. The growth is 31.2% with OVCAR-8 ovarian; 63.1% in the assay with OVCAR-5 ovarian; 66.7% with OVCAR-4 ovarian; 22.4% in the assay on SK-OV-3 ovarian; 55.7% with IGROV1 ovarian; -12.1% (active) with OVCAR-3 ovarian. Also, the growth in the assay on HS 578T breast was 27.4%; in the assay on NCI/ADR-RES ovarian, -0.669% (active).
On to `CCN1C2CCC1/C(=C\c1ccc(F)cc1)C(=O)/C2=C/c1ccc(F)cc1`, for which the growth with SK-MEL-2 melanoma was 58.9%; with EKVX NSCLC, 57.2%; with SN12C renal, 44.5%; in the assay with UO-31 renal, 53.6%; in the assay with TK-10 renal, 74.2%; in the assay on ACHN renal, 48.6%. The growth is 66.4% with CAKI-1 renal; 58.7% in the assay on A498 renal; 18.2% in the assay with CCRF-CEM leukemia; 13.9% with MOLT-4 leukemia; 24.5% with SR leukemia; 18.5% in the assay with RPMI-8226 leukemia. For the same compound, the growth with OVCAR-8 ovarian is 12.5%; in the assay on OVCAR-5 ovarian, 73.4%; in the assay with OVCAR-4 ovarian it was 47.3%; in the assay on SK-OV-3 ovarian, 62%; in the assay with IGROV1 ovarian, 45.7%; with OVCAR-3 ovarian, 11%. Further, the figures for the growth in the assay on HS 578T breast and with NCI/ADR-RES ovarian were 66.3% and 17.4%, respectively.
`O=S(=O)(NCCCNc1nccc(-c2c(-c3cccc(F)c3)nc3occn23)n1)c1ccc(F)cc1`: the growth in the assay with SK-MEL-2 melanoma is 55.5%; with EKVX NSCLC it was 54.3%; with SN12C renal, 51.2%; in the assay with UO-31 renal it was 31.4%; in the assay on TK-10 renal, 56.7%; with ACHN renal, 46%. For the same compound, the growth was 37.1% in the assay on CAKI-1 renal; 45.7% in the assay on A498 renal; 31.9% in the assay with CCRF-CEM leukemia; 8.3% (active) in the assay on MOLT-4 leukemia; 53.8% in the assay on SR leukemia; 37.3% in the assay on RPMI-8226 leukemia. Moreover, the growth in the assay with OVCAR-8 ovarian is 30.1%; in the assay with OVCAR-5 ovarian it was 89.9%; with OVCAR-4 ovarian, 37%; in the assay with SK-OV-3 ovarian, 54.5%; with IGROV1 ovarian, 24.5%; in the assay on OVCAR-3 ovarian, 55.3%. The figures for the growth in the assay with HS 578T breast and with NCI/ADR-RES ovarian were 59% and 42.4%, respectively.
In the case of `O=C1c2ccccc2C(=O)c2c1c(C(=O)NCc1ccccc1)c1ccccn21`, the growth in the assay with SK-MEL-2 melanoma was 87.8%; in the assay with EKVX NSCLC, 105%; in the assay with SN12C renal, 107%; in the assay on UO-31 renal, 89.8%; in the assay on TK-10 renal it was 97.2%; in the assay with ACHN renal, 103%. The growth in the assay with CAKI-1 renal is 91.7%; in the assay on A498 renal, 95.6%; in the assay with CCRF-CEM leukemia, 90.2%; in the assay with MOLT-4 leukemia it was 96.3%; in the assay with SR leukemia it was 90.9%; in the assay with RPMI-8226 leukemia it was 95.8%. Besides, the growth in the assay with OVCAR-8 ovarian was 93.9%; in the assay with OVCAR-5 ovarian it was 111%; in the assay on OVCAR-4 ovarian, 105%; in the assay on SK-OV-3 ovarian, 102%; in the assay on IGROV1 ovarian, 97.8%; with OVCAR-3 ovarian it was 116%. In addition, the values for the growth in the assay on HS 578T breast and in the assay on NCI/ADR-RES ovarian were 97.9% and 103%, respectively.
In the case of `Cc1nc2c(c(=O)[nH]1)C(c1ccccc1)c1ccc3ccccc3c1O2` (stereo not given), the growth in the assay on SK-MEL-2 melanoma is 16.5%; in the assay on EKVX NSCLC it was 60.5%; in the assay on SN12C renal, 44.6%; in the assay on UO-31 renal, 38.6%; with TK-10 renal, 74%; in the assay with ACHN renal, 39.8%. For the same compound, the growth is 30% in the assay with CAKI-1 renal; 20.6% in the assay on A498 renal; 13% in the assay with CCRF-CEM leukemia; 41% in the assay with MOLT-4 leukemia; 19.3% with SR leukemia; 27.1% in the assay on RPMI-8226 leukemia. For the same compound, the growth with OVCAR-8 ovarian was 34.5%; in the assay on OVCAR-5 ovarian, 87.2%; in the assay with OVCAR-4 ovarian, 64.2%; in the assay on SK-OV-3 ovarian, 11.1%; in the assay on IGROV1 ovarian it was 38.9%; in the assay on OVCAR-3 ovarian, 0.0339% (active). The growth is 22.6% with HS 578T breast and 14.6% in the assay on NCI/ADR-RES ovarian.
Regarding `CCN1C(=O)N(CC)C2C1NC(=S)N2/N=C/c1ccc(C(F)(F)F)cc1` (stereo not given), the growth in the assay on SK-MEL-2 melanoma is 87.9%; with EKVX NSCLC, 81.6%; in the assay on SN12C renal it was 82.4%; in the assay on UO-31 renal, 62.3%; in the assay with TK-10 renal, 95%; with ACHN renal, 79%. The growth in the assay with CAKI-1 renal is 37%; in the assay with A498 renal, 44.9%; in the assay with CCRF-CEM leukemia, 80.2%; with MOLT-4 leukemia, 70.5%; in the assay on SR leukemia, 28.4%; in the assay with RPMI-8226 leukemia it was 76.8%. Further, the growth in the assay on OVCAR-8 ovarian was 86.8%; in the assay on OVCAR-5 ovarian, 81.3%; in the assay on OVCAR-4 ovarian, 72.7%; with SK-OV-3 ovarian, 79%; in the assay on IGROV1 ovarian it was 60.6%; with OVCAR-3 ovarian it was 64.8%. The growth in the assay with HS 578T breast is 66.2%; in the assay with NCI/ADR-RES ovarian it was 69.5%.
As to `C[C@H](C(=O)N(CCc1ccc(Cl)c(Cl)c1)Cc1cncs1)[C@@H]1CC[C@H](C[C@H](C)n2cc(CN3CCC(c4ccc(Cl)cc4)CC3)nn2)O1`, the growth is 106% in the assay on SK-MEL-2 melanoma; 95.4% in the assay on EKVX NSCLC; 97.5% in the assay on SN12C renal; 82.2% in the assay with UO-31 renal; 104% in the assay with TK-10 renal; 102% with ACHN renal. Moreover, the growth in the assay on CAKI-1 renal was 87.9%; in the assay on A498 renal, 108%; in the assay on CCRF-CEM leukemia, 94.3%; in the assay with MOLT-4 leukemia it was -70% (active); in the assay with SR leukemia, -44.7% (active); with RPMI-8226 leukemia, 91.7%. Further, the growth with OVCAR-8 ovarian is 91%; in the assay on OVCAR-5 ovarian it was 97%; in the assay on OVCAR-4 ovarian, 92.6%; with SK-OV-3 ovarian, 103%; with IGROV1 ovarian it was 101%; in the assay on OVCAR-3 ovarian, 105%. Also, the growth with HS 578T breast was 98.7%; in the assay on NCI/ADR-RES ovarian, 105%.
